Screening results deposited in PubChem BioAssay by National Center for Advancing Translational Sciences (NCATS).
VDR inhibitor = blocks the human vitamin D receptor. Potency, µM, for the others: max response, negative = inhibition, hits mostly inhibitors. VDR-SRC2-3 peptide fluorescence polarization, 2 h. 400,000 tested, 0.93% active; further: on the % scale 0 is the no-effect control and ±100 the full control effect
Target sequence (P11473 whole entry, looked up): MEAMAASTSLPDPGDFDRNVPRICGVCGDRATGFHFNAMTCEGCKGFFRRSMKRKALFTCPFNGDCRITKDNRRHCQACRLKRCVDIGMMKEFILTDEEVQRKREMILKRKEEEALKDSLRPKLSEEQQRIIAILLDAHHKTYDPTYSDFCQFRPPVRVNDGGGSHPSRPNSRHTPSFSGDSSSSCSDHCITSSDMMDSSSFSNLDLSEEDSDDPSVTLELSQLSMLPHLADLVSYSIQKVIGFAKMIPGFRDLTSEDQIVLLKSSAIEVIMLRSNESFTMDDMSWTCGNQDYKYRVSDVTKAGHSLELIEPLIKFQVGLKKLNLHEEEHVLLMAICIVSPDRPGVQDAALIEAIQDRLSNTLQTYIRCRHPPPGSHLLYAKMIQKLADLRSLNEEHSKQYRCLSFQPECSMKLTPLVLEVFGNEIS
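Reagent solutions, kept cold and dark, are dispensed first; compounds are then pinned in at 23 nl, plates briefly spun, and incubated 2 h at ambient temperature. Inhibition of VDR–SRC2-3 peptide binding is read by fluorescence polarization.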
PLK1 PBD inh = PLK1 (human) polo-box domain binding inhibition. P53350. Plk1 PBD binding of FITC phosphopeptide, fluorescence polarization. Potency, µM, for inactives: max response, negative = inhibition, actives largely listed as inhibitors. 360,000 tested, 2.8% active. AID 720504; further: series mostly up to about 57 µM; on the % scale 0 is the no-effect control and ±100 the full control effect; nearly all actives have a fitted effect of over 65% in size
G9a block = G9a (human) methyltransferase inhibition. 350,000 tested, 8.8% active. Q96KQ7. Potency, µM (top dose mostly 102 µM), for the others: top-dose activity, negative = inhibition, usual class: inhibitors. G9a H3K9 monomethylation, AlphaScreen, 2 h; further: on the % scale 0 is the no-effect control and ±100 the full control effect; nearly all actives have a fitted effect of over 75% in size
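G9a (20 nM) was preincubated 15 min with compound, then reacted 2 h at room temperature with 500 nM biotin-H3K9 peptide and 20 µM SAM. Monomethyl-H3K9 detected by AlphaScreen using anti-H3K9me1 antibody.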
JMJD2A Tudor = inhibitors of human JMJD2A Tudor domain; O75164; AlphaScreen JMJD2A-Tudor / H3K4me3 peptide binding; Potency, µM (doses to about 114 µM), for the others: top-dose activity change, negative = inhibition, actives largely listed as inhibitors; 390,000 tested, 4.4% active; AID 504339; further: on the % scale 0 is the no-effect control and ±100 the full control effect; nearly all actives have a fitted effect of over 50% in size
HP1b chromo inh = blocks HP1-beta chromodomain binding to methylated histone tails. P83916. 390,000 tested, 0.56% active. Potency, µM (doses to about 114 µM), without a hit: top-dose activity change, negative = inhibition, most hits filed as inhibitors. AlphaScreen HP1-beta / biotin-H3K9me3 peptide binding; further: nearly all actives have a fitted effect of over 70% in size
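Compound inhibition of the preformed complex between 50 nM HP1-beta and 50 nM biotinylated H3K9me3 peptide was read by AlphaScreen. Buffer was PBS pH 7.4 with 0.01% Tween-20. Incubations ran 30 min at room temperature, with 10 ug/mL donor/acceptor beads.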
BAZ2B inh = blocks human BAZ2B. Q9UIF8. AlphaScreen BAZ2B-H3K14Ac peptide displacement. Potency, µM (doses to about 114 µM), without a hit: at the highest dose activity change, negative = inhibition, usual class: inhibitors. 360,000 tested, 4.4% active; further: on the % scale 0 is the no-effect control and ±100 the full control effect; nearly all actives have a fitted effect of over 60% in size
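AlphaScreen displacement: compounds (up to 110uM) incubated 30 min at room temperature with a preformed 50 nM BAZ2B/50 nM biotinylated H3K14Ac peptide complex in PBS pH 7.4 with Tween-20. Donor and acceptor beads at 10 ug/mL final added, 20 min light-protected before reading.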
An asterisk follows results filed as active; ? = inconclusive; . = no result given; [ ] = remark or other dose. Hits are enriched below; roughly 11% of the tested compounds scored in any of these assays. The call rests on the fitted dose curve; in most records, active means well fitted curve in the direction sought with a large enough effect; inconclusive means small, poorly fitted or top-dose-only effect, or another doubt; inactive means no such curve, though single readings can be large; an effect the other way counts as inactive or inconclusive. Potency means the concentration at half of the fitted maximal effect.

SMILES	VDR inhibitor	PLK1 PBD inh	G9a block	JMJD2A Tudor	HP1b chromo inh	BAZ2B inh
Cc1ccc(S(=O)(=O)N2[C@H](CC(=O)OCc3ccccc3)OC[C@@H]2C(C)C)cc1	.	3.3%	.	.	.	.
O=C(NNS(=O)(=O)c1ccc(Cl)cc1)c1cnn(-c2ccccc2)c1-n1cccc1	-7.3%	-5.6%	82.5%[59 µM]	-20.5%[57.1 µM]	42.0%	?
O=C(Nc1ccccc1N1CCCC1)c1ccc(Br)o1	13.8%	-2.7%	4.47µM*	?	5.4%	?
CC(=O)Nc1ccc(S(=O)(=O)Nc2cc(C)ccn2)cc1	4.8%	-2.9%	50.1µM*	-9.8%	37.2%	-10.9%
Cc1ccc(Nc2nnc(SCC(=O)c3ccc(O)cc3O)s2)cc1	15.5%	-26.2%	31.6µM*	-33.1%	-8.9%	-12.8%
O=C(CN1CCCCC1CO)c1ccc(OC(F)F)cc1 (stereo unspecified)	1.6%	-5.1%	56.2µM*	2.1%	47.7%	-14.4%
COc1ccc(NC(=S)Nc2cc(-c3ccccc3)[nH]n2)cc1Cl	-29.6%	21.2µM*	?	56.2µM*	?	?
CCN1CCN(CC(O)COc2ccc(C)c(C)c2)CC1 (stereo unspecified)	1.6%	4.1%	20.7%[59 µM]	-10.3%	36.4%	-32.5%
Cc1c(C)n(CC(O)CNCCO)c2ccccc12 (stereo unspecified)	17.6%	4.0%	8.91µM*	12.6µM*	?	44.7µM*
N#Cc1nc(NCCCCO)nc(Nc2ccccc2)n1	.	.	.	-9.0%	.	.
Cc1nn(S(=O)(=O)c2ccc(Br)cc2)c(C)c1S(=O)(=O)N1CCCCCC1	2.7%	.	-3.5%[59 µM]	-8.7%	28.8%	2.9%
Cc1sc(N)nc1-c1cccc([N+](=O)[O-])c1	1.2%	.	.	-34.8%	-16.7%	.
CCO[C@@H]1OC(C(=O)N2CCCCCCC2)=C[C@H](c2ccc(C(F)(F)F)cc2)[C@H]1CCCO	-20.4%	-14.8%	-3.5%[59 µM]	-25.4%	33.6%	-2.3%
CCc1cc(-c2n[nH]c(CCC(=O)O)c2-c2nc3ccccc3n2C)c(O)cc1O	-5.2%	-0.9%	7.08µM*	-16.8%	29.0%	-24.9%
Cc1ccc(NC(=S)N2CCN(C)CC2)c(C)c1	-15.0%	-12.3%	4.9%[59 µM]	-3.5%	9.7%	6.9%
Cc1nc2sc(C(c3ccc(F)cc3)N3CCN(C(=O)c4ccco4)CC3)c(O)n2n1 (stereo unspecified)	2.8%	-2.1%	19.7%[59 µM]	-23.0%	29.0%	0.6%
Cc1cn([C@H]2C[C@H](O)[C@@H](/C=C/C(=O)NCc3ccc(N(C)C)cc3)O2)c(=O)[nH]c1=O	.	-6.9%	.	.	.	.
CCOc1ccc(-c2cc(C(=O)N/N=C(\C)c3cccnc3)c3ccccc3n2)c(OCC)c1	-2.3%	-3.5%	?	-16.4%	26.2%	-10.6%
Cc1ccc(N(C)C(=O)c2cc(S(=O)(=O)N3CCOCC3)cn2C)cc1	10.0%	.	-1.6%[59 µM]	-22.4%	7.9%	-2.2%
COc1cc(/C=N/Nc2ccc(C(F)(F)F)cn2)cc(OC)c1O	-4.3%	-6.9%	39.8µM*	-8.5%	-2.3%	-18.1%
CC(=O)Nc1ccc(SC[C@H](C)CN2CC[C@H](O)CCC2=O)cc1	?	18.9µM*	19.5%[2.33 µM]	-2.9%	60.4%	-3.7%
CCOC(=O)c1c(NC(=O)COc2cccc(C(F)(F)F)c2)sc2c1CCCCC2	?	.	5.62µM*	-15.0%	-21.0%	-7.1%
O=C(NCc1ccc2[nH]c3c(c2c1)CCCC3)c1ccc(S(=O)(=O)N2CCCC2)cc1	1.7%	-4.0%	44.7µM*	-27.1%	6.7%	-36.5%
C/C(CC(=O)Nc1cc(C)ccn1)=N\NC(=O)c1ccc(C(C)(C)C)cc1	-10.0%	-2.8%	-2.4%	-16.2%	12.1%	-36.8%
Clc1ccc(C(c2ccccc2)N2CCN(c3ccccn3)CC2)cc1 (stereo unspecified)	3.7%	-7.4%	29.0%	-8.4%	-12.5%	-14.0%
